Giardia killer: Giardia lamblia killing; activity change, % at 7.66 µM, hits read low; Giardia lamblia trophozoite viability; AID 540267; 340,000 tested, 0.15% active; in the data active means activity change below about -80%; inconclusive means between about -30% and that limit;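 further: parasites exposed to compound for two days anaerobically before the ATP read; on the % scale 0 is the no-effect control and ±100 the full control effect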
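Compounds were tested on trophozoites seeded at 100 cells/well and held 48 hrs at 37 deg C anaerobically. An ATP-based luminescent kit measured the remaining live cells.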
KB-3-1 tox: KB-3-1 parental cell cytotoxicity; KB-3-1 viability, CellTiter-Glo ATP luminescence, 72 h; Potency, µM (series often up to 46.1 µM), usual class: cytotoxic; 400,000 tested, 1.4% active; further: potency means the concentration at half of the fitted maximal effect; on the % scale 0 is the no-effect control and ±100 the full control effect; nearly all actives have a fitted effect of over 60% in size
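Viability of parental KB-3-1 cells, measured by CellTiter-Glo luminescence, followed a 72 h incubation at 37 °C with pinned compounds in phenol-red-free DMEM containing 10% FBS.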
SW480 rereplic: DNA re-replication induction in SW480 cells. SW480 DNA re-replication, Hoechst DNA content imaging, 48 h. Potency, µM (highest dose often 46.1 µM), without a hit: at the top dose re-replication activation, actives largely listed as activators. 340,000 tested, 1.8% active. AID 624297; further: potency means the concentration at half of the fitted maximal effect; % of control where 0% means no effect; nearly all actives have a fitted effect of over 55% in size
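Hoechst fluorescence of nuclei (405 nm excitation, 500-530 nm emission) measured by plate-scanning imager after 48 hr compound exposure at 37 C; re-replication scored as increased number of nuclei with elevated intensity.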
MCF10A rereplic: DNA re-replication induction in MCF 10a cells; MCF 10A DNA re-replication, Hoechst nuclear intensity, 48 h; Potency, µM (highest dose often 46.1 µM), inactives show top-dose activity, positive = re-replication, hits mostly activators; 350,000 tested, 2.9% active; AID 624296; further: potency means the concentration at half of the fitted maximal effect; % of control where 0% means no effect; nearly all actives have a fitted effect of over 50% in size
KB-V1 cytotox: KB-V1 MDR subline cytotoxicity; KB-V1 MDR cells viability, CellTiter-Glo, 72 h; Potency, µM (series often up to 46.1 µM), usual class: cytotoxic; 400,000 tested, 3.4% active; AID 1347076; further: potency means the concentration at half of the fitted maximal effect; on the % scale 0 is the no-effect control and ±100 the full control effect; nearly all actives have a fitted effect of over 60% in size
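qHTS viability screen in drug-selected KB-V1 MDR cells: 72 h compound treatment at 37 degrees C, ATP luminescence end point.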
ASM inhibitor: human S-ASM enzyme inhibition; placental ASM, HMU-PC fluorogenic substrate, 60 min; 340,000 tested, 0.006% active; AID 504937; Potency, µM (titrated, usually from 57.5 µM), for inactives: top-dose activity change, negative = inhibition, hits mostly inhibitors; further: potency means the concentration at half of the fitted maximal effect
Target sequence (P17405 47-631 limits assumed): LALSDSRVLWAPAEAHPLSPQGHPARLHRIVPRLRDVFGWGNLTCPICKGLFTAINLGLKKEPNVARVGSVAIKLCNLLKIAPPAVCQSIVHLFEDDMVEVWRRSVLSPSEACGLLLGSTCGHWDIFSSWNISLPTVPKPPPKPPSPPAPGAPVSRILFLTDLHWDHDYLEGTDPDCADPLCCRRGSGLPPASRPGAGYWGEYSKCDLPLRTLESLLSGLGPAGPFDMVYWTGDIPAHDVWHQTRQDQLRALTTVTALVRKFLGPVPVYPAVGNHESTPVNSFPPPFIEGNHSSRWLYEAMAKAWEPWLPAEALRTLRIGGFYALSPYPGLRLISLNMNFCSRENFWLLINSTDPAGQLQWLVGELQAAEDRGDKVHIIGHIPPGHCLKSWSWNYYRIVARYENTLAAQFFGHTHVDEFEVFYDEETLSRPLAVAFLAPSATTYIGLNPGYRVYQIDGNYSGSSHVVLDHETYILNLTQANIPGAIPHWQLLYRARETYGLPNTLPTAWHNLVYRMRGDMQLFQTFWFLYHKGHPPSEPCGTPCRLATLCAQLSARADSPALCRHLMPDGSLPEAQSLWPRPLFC
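HMU-PC0 cleavage (9 uM final) by human placental ASM, 60 min at 37 °C following 10 min compound exposure at RT; stopped at pH 10, fluorescence Ex 386/Em 447 nm.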
* = called active by the depositor; i = inactive; ? = inconclusive; . = no result given. Hits are enriched below; roughly 6.9% of the tested compounds scored in any of these assays. Unless noted, the call rests on the fitted dose curve; in most records, active means well fitted curve in the direction sought with a large enough effect; inconclusive means small, poorly fitted or top-dose-only effect, or another doubt; inactive means no such curve, though single readings can be large; an effect the other way counts as inactive or inconclusive.

SMILES	Giardia killer	KB-3-1 tox	SW480 rereplic	MCF10A rereplic	KB-V1 cytotox	ASM inhibitor
O=C(CCc1nc2ccccc2c(=O)[nH]1)Nc1cc(Cl)ccc1N1CCCC1	13	i	-1%	1%	15µM*	-4%
COc1cc(OC)c2c(c1C(CCN1CCCC1)c1ccc(N(C)C)cc1)OC(=O)CC2c1ccc(N(C)C)cc1 (centres undefined)	-4	.	.	.	.	.
O=C(Nc1nc(-c2ccc3ccccc3c2)cs1)C1CCN(S(=O)(=O)c2cccs2)CC1	5	4.6µM*	-137%	-43%	2.6µM*	-5%
O=C(C1CC(=O)N(C2CCCC2)C1)N1CCC(Cc2ccccc2)CC1 (centres undefined)	7	i	5%	0%	13µM*	0%
CC12CCC=CC1C(c1cccc([N+](=O)[O-])c1)N(Cc1ccccc1)C2=O (centres undefined)	-4	.	.	.	.	.
C=C(C)CSc1cc(C)c(C#N)c2nc3ccccc3n12	-15	i	?	5.8µM*	i	i
CCOC(=O)c1cccc(NC(=O)C2CCCN(S(=O)(=O)c3ccc4c(c3)oc(=O)n4C)C2)c1 (centres undefined)	.	i	.	.	i	.
CCCN(CCC)c1nc(N)c(C#N)c(CC#N)c1C#N	5	i	14%	6.5µM*	i	-9%
Cc1ccccc1NC(=O)Cn1nnc2sc3c(c2c1=O)CC(C)(C)OC3	-2	i	2%	4%	i	1%
COc1ccc([C@H]2C[C@@H](n3cc(C4CC4)nn3)[C@H](O)CN2CC2CCCCC2)cc1	.	16µM*	.	.	?	.
COc1cc(CNc2ccc(C(=O)O)cc2)cc(Br)c1OCC(=O)NC(C)(C)C	-14	i	-23%	-4%	?	-13%
CCCN1CCC(=O)N(CCC#N)CC1	.	i	.	.	i	.
CC(C(=O)N=Nc1c(O)[nH]c2ccccc12)n1cnc2ccccc2c1=O (centres undefined)	-1	i	?	?	18µM*	-3%
COc1c(/C=N/Nc2ccc([N+](=O)[O-])cc2[N+](=O)[O-])c(C)nn1-c1ccccc1	-7	i	-11%	9%	i	1%
CCOC(=O)c1c(NC(=O)C(Sc2ccccc2)c2ccccc2)sc(C(=O)N(C)C)c1C (centres undefined)	-1	?	?	?	2.9µM*	-12%
O=C(Nc1ccccc1)c1ccc(-c2ccccc2C(F)(F)F)o1	-1	i	-2%	?	i	-10%
CCCCn1c(CNC(=O)C23CC4CC(CC(C4)C2)C3)nnc1SC(C)CC (centres undefined)	31	?	7%	?	21µM*	0%
CSc1ccccc1NC(=O)c1cc(-c2cccnc2)nc2ccc(Br)cc12	-2	?	3%	16µM*	?	-3%
Cc1cc(NS(=O)(=O)c2ccc(NC(=O)c3ccc(Cl)cc3[N+](=O)[O-])cc2)no1	-1	i	-9%	-2%	i	0%
CCc1noc(C)c1C(=O)NNC(=O)c1cc(OC)c(OC)c(OC)c1	21	i	18µM*	-15%	i	5%
CC(=O)Nc1ccc(N=Cc2c(O)c(C(=O)Nc3ccccc3)cc3ccccc23)cc1	-4	i	-5%	3.7µM*	?	-10%
CCCOc1cccc(NC(=O)c2c(-c3ccccc3Cl)noc2C)c1	.	i	.	.	i	.
CC1(C)C2([N+](=O)[O-])CN3CC1([N+](=O)[O-])CN(C2)C3C(O)C(O)C(O)CO (centres undefined)	-2	i	10µM*	-2%	i	0%
Cc1nn(Cc2c(F)c(F)c(F)c(F)c2F)c(C)c1NC(=O)c1cccc(COc2ccccc2Cl)c1	-3	i	-2%	-4%	2.6µM*	-4%
CCOc1ccc(NC(=O)Cn2c(=O)oc3cc(S(=O)(=O)NC4CCCC4)ccc32)cc1	.	i	.	.	i	.
CCc1nc2c(OCC(=O)c3ccc(Cl)cc3Cl)cccn2c1N(C=O)Cc1ccc(OC)cc1	.	i	.	.	?	.
CCc1cccc(NC(=O)CSc2ncccc2C(=O)Oc2ccccc2Cl)c1	-2	.	.	.	.	.

From PubChem BioAssay
